Source: PubChem BioAssay (NCATS)
Inconclusive results are not listed. The source made the active and inactive calls. Calls follow the shape of the dose curve; as a rule, active = well fitted inhibition curve with a large enough effect; inconclusive = small, poorly fitted or top-dose-only effect; inactive = flat fitted curve, though single readings scatter.

What was measured:
Experiment in all cases: qHTS profiling for inhibitors of Plasmodium falciparum proliferation (AID 504749); also: nearly all actives have a fitted effect of over 60% in size
Conditions in all cases: P. falciparum in erythrocytes, SYBR Green DNA, 72 h; series mostly up to 28.7 µM
DIV30 = tested on: DIV30
Summary of the method: (§1)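 Each compound contacts P. falciparum-infected red blood cells for 72 h at 37 C; lysis buffer (Tris, EDTA, saponin, Triton X, SYBR Green I) is added and fluorescence measured next morning; values normalized to controls.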

Dd2 = tested on: Dd2
Summary of the method: as §1

ECU = tested on: ECU
Summary of the method: as §1

FAB9 = tested on: FAB9
Summary of the method: as §1

GB4 = tested on: GB4
Summary of the method: as §1

HB3 = tested on: HB3
Summary of the method: as §1

ICS = tested on: ICS
Summary of the method: as §1

JCK = tested on: JCK
Summary of the method: as §1

N140 = tested on: N140
Summary of the method: as §1

P93_24 = tested on: P93_24
Summary of the method: as §1

P94_40 = tested on: P94_40
Summary of the method: as §1

PAD = tested on: PAD
Summary of the method: as §1

PC15 = tested on: PC15
Summary of the method: as §1

PC26 = tested on: PC26
Summary of the method: as §1

PC49 = tested on: PC49
Summary of the method: as §1

SC27B = tested on: SC27B
Summary of the method: as §1

TAB109 = tested on: TAB109
Summary of the method: as §1

TAB113 = tested on: TAB113
Summary of the method: as §1

TAB165 = tested on: TAB165
Summary of the method: as §1

W2 = tested on: W2
Summary of the method: as §1

Measured: Potency
Potency is read from the fitted curve at half-maximal effect.

O=[N+]([O-])c1ccccc1
inactive: all assays above

ClC=C(Cl)Cl
inactive: all assays above

S=C(S)N1CCNCC1
inactive: all assays above

N#CC1(N2CCCCC2)CCCCC1
inactive: all assays above

CC(=O)OO
inactive: all assays above

Clc1ccccc1Cl
inactive: all assays above

c1ccc2sc(SNC3CCCCC3)nc2c1
not listed: W2
inactive: all other assays above

CN1c2ccccc2C(NCCCCCCC(=O)O)c2ccc(Cl)cc2S1(=O)=O (stereo not given)
inactive: all assays above

CCC1(CC)C(=O)NC(=O)N(C)C1=O
not listed: W2
inactive: all other assays above

O=[N+]([O-])c1ccc(F)c([N+](=O)[O-])c1
inactive: all assays above

Clc1ccc(Cl)cc1
inactive: all assays above

O=C1CC[C@@]2(O)C3Cc4ccc(O)c5c4C2(CCN3CC2CC2)[C@H]1O5 (stereo not given in full)
not listed: W2
inactive: all other assays above

Cn1sc(Cl)cc1=O
inactive: all assays above

O=C1CCCCC1CN1CCCCC1 (stereo not given)
inactive: all assays above

O=[N+]([O-])c1cc(I)c(O)c(I)c1
inactive: all assays above

C[C@H]1CC[C@@H]2[C@@H](C)[C@H]3[C@H](C[C@H]4[C@@H]5CC=C6CC(O[C@@H]7O[C@H](CO)[C@H](O)[C@H](O[C@@H]8O[C@H](CO)[C@@H](O)[C@H](O)[C@H]8O)[C@H]7O[C@H]7O[C@@H](C)[C@H](O)[C@@H](O)[C@H]7O)CC[C@]6(C)[C@H]5CC[C@]34C)N2C1 (stereo not given in full)
not listed: W2
inactive: all other assays above

O=[N+]([O-])C(Br)(CO)CO
not listed: W2
inactive: all other assays above

COC1=CC=C2[C@H]3Cc4ccc(OC)c5c4[C@@]2(CCN3C)[C@H]1O5
not listed: W2
inactive: all other assays above

CC(C)(O)C1C2OC(=O)C1C1(O)CC3OC34C(=O)OC2C14C (stereo not given)
inactive: all assays above

O=C(OCCN1CCCCC1)C(O)(c1ccccc1)c1ccccc1
inactive: all assays above

O=c1[nH]c(=O)n(Cl)c(=O)n1Cl
inactive: all assays above

[O]=[Cd]
inactive: all assays above

CCC1(c2ccccc2)C(=O)NC(=O)N(C(=O)c2ccccc2)C1=O (stereo not given)
not listed: W2
inactive: all other assays above

NCC(O)c1cccc(O)c1 (stereo not given)
inactive: all assays above

CC(Cc1ccccc1)NC=O (stereo not given)
inactive: all assays above

CCC1(c2ccccc2)C(=O)NC(=O)NC1=O
inactive: all assays above

COc1ccc2c3c1O[C@H]1C(=O)CC[C@H]4[C@@H](C2)N(C)CC[C@]314
not listed: W2
inactive: all other assays above

C=CCN1CC[C@]23c4c5ccc(O)c4O[C@H]2[C@@H](O)C=C[C@H]3[C@H]1C5
inactive: all assays above

CN1C2CCC1CC(OC(c1ccccc1)c1ccc(Cl)cc1)C2 (stereo not given)
active: DIV30 7.57 µM | Dd2 10 µM | ECU 6.31 µM | FAB9 11.2 µM | GB4 6.01 µM | HB3 12.6 µM | ICS 3.55 µM | JCK 12.6 µM | N140 11.2 µM | P93_24 8.91 µM | P94_40 10 µM | PAD 12.6 µM | PC15 3.98 µM | PC26 7.57 µM | PC49 5.01 µM | SC27B 11.2 µM | TAB109 7.08 µM | TAB113 7.94 µM | TAB165 5.01 µM | W2 2.39 µM

C=CCN1CCC23c4c5ccc(O)c4O[C@H]2C(=O)CC[C@@]3(O)C1C5 (stereo not given in full)
inactive: all assays above

C[C@]12CCC(=O)C[C@@H]1CC[C@@H]1[C@@H]2CC[C@]2(C)[C@@H](O)CC[C@@H]12
inactive: all assays above

S=C=S
inactive: all assays above

[O]=[Cr](=[O])([OH])[O][Cr](=[O])(=[O])[OH]
inactive: all assays above

Oc1cccc[c]1[Hg][Cl]
active: DIV30 9.53 µM | Dd2 2.51 µM | ECU 3.55 µM | FAB9 10 µM | GB4 4.26 µM | HB3 10 µM | ICS 5.01 µM | JCK 12.6 µM | N140 5.01 µM | P93_24 6.31 µM | P94_40 5.01 µM | PAD 5.62 µM | PC15 10 µM | PC26 12 µM | PC49 14.1 µM | SC27B 10 µM | TAB109 3.98 µM | TAB113 10 µM | TAB165 7.94 µM | W2 4.78 µM

O=C1C2CC=CCC2C(=O)N1SC(Cl)(Cl)Cl (stereo not given)
not listed: W2
inactive: all other assays above

CNC(=O)OCC[N+](C)(C)C
inactive: all assays above

O=C/C=C/c1ccccc1
inactive: all assays above

O=P(O)(O)C(Cl)(Cl)P(=O)(O)O
inactive: all assays above

CCOC(=O)c1ccccc1C(=O)OCC
inactive: all assays above

C#CC(C)(O)CC (stereo not given)
inactive: all assays above

O=C(NCNC(=O)NC1C(=O)NC(=O)N1CO)NC1C(=O)NC(=O)N1CO (stereo not given)
inactive: all assays above

FC(F)OC(F)(F)C(F)Cl (stereo not given)
inactive: all assays above

CC[N+](C)(CC)CCOC(=O)C(O)(c1ccccc1)c1ccccc1
inactive: all assays above

ClCC1CO1 (stereo not given)
inactive: all assays above

O=C(CS(=O)C(c1ccccc1)c1ccccc1)NO (stereo not given)
not listed: TAB109
inactive: all other assays above

O=C1CCO1
not listed: PC15
inactive: all other assays above

CCCC(C)C1(CC)C(=O)NC(=O)NC1=O (stereo not given)
inactive: all assays above

[N-]=[N+]=CC(=O)OCC(N)C(=O)O (stereo not given)
inactive: all assays above

CCC(C)(S(=O)(=O)CC)S(=O)(=O)CC
not listed: TAB109
inactive: all other assays above

O=C(NC(=O)c1c(F)cccc1F)Nc1ccc(Cl)c(Oc2ncc(C(F)(F)F)cc2Cl)c1
not listed: TAB165
inactive: all other assays above

Clc1ccc(C2(Cn3cncn3)OCCO2)c(Cl)c1
inactive: all assays above

CCCCNCC(O)c1ccc(O)cc1 (stereo not given)
active: JCK 1.12 µM
inactive: all other assays above

COc1ccc(OC)c(C(O)C(C)N)c1 (stereo not given)
inactive: all assays above

O=Cc1ccco1
not listed: TAB165
inactive: all other assays above

CCCC(C)(COC(N)=O)COC(=O)NC1CC1 (stereo not given)
not listed: TAB109
inactive: all other assays above

O[C@H]1[C@H]2[C@H](O)CCCN2C[C@H]1O
inactive: all assays above

O=C1CN(O)C(c2ccccc2)=c2cc(Cl)ccc2=N1
inactive: all assays above
